Screening results (PubChem BioAssay)
15-hLO-2 inh = 15-hLO-2 (ALOX15B) enzyme inhibition | O15296 | purified 15hLO-2, xylenol orange hydroperoxide absorbance | Potency, µM (highest dose often 57.1 µM), for inactives: at the highest dose activity change, negative = inhibition, most hits filed as inhibitors | 0.56% of 110,000 active | AID 881; note: nearly all actives have a fitted effect of over 60% in size
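Enzyme 50 nM, AA 45 uM, 25 mM Hepes pH 7.5 + 0.01% Triton X-100; cpd preinc 15 min RT, rxn 90 min RT; stop/detect with 200 uM XO + 300 uM Fe(II) in 50 mM H2SO4, 30 min; A573/A405.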
12-hLO inh = blocks human 12-lipoxygenase activity | purified 12-hLO, xylenol orange hydroperoxide absorbance | Potency, µM (doses to about 57.1 µM), for inactives: at the highest dose activity change, negative = inhibition, most hits filed as inhibitors | P18054 | 0.12% of 150,000 active; note: nearly all actives have a fitted effect of over 55% in size
Target sequence (P18054 whole entry, looked up): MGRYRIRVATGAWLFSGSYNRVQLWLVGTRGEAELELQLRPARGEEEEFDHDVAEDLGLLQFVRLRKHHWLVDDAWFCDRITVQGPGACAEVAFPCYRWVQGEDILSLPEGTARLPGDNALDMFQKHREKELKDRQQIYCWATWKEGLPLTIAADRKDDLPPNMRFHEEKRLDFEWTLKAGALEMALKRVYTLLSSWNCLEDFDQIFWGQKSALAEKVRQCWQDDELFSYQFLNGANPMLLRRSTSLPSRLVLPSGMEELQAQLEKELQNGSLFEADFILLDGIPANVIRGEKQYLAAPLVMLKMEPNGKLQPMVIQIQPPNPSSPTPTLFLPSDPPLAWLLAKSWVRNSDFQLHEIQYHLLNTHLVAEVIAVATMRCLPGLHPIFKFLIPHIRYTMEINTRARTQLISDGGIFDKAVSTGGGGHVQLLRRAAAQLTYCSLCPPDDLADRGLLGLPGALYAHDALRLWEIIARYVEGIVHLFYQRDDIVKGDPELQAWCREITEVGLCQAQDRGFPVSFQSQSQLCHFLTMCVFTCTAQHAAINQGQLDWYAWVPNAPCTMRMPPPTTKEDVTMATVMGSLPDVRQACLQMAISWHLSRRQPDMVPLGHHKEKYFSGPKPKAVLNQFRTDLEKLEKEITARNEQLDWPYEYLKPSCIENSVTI
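Xylenol orange chromogenic assay: hydroperoxide from 12hLO oxidises Fe(II), giving red-shifted Fe(III)-XO absorbance. Conditions: 150 nM enzyme, 40 uM arachidonic acid, 25 mM Hepes pH 7.0, 0.01% Triton X-100, 30 min, room temperature.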
* marks the source's active call; other numbers are inactive results; u = inconclusive; x = no result shown; [ ] = another dose, or the depositor's remark. Only a selection was taken, and hits are over-represented in it overall. Calls come from the whole dose curve; as a rule, active = well fitted curve in the direction sought with a large enough effect; inconclusive = small, poorly fitted or top-dose-only effect, or another doubt; inactive = no such curve, though single readings can be large; an effect the other way counts as inactive or inconclusive. % is set by controls: 0 for no effect and ±100 for the full control effect; potency is the fitted concentration of half-maximal effect.

SMILES | 15-hLO-2 inh | 12-hLO inh
CC#CCN1c2ccccc2[C@]23C[C@@H](C(=O)OC)N(S(=O)(=O)c4c(C)noc4C)C2=NC(C(=O)OC)=C(C(=O)OC)[C@H]13 | x | -7%[11.4 µM]
CCCSc1nc(C)c(-c2csc(C(C#N)=C3CCCC3)n2)cc1C#N | 10µM* | -24%
Cc1ccc(-c2n[nH]c(=S)n2/N=C/C=C/c2ccccc2[N+](=O)[O-])cc1 | 13µM* | -7%
COc1ccc(NC(=S)NCCc2ccc(Cl)cc2)c(OC)c1 | 25µM* | u
CCCC(=O)NC(=S)Nc1ccccc1OC | -15% | -17%
O=C(/C=C1\NC2(CCCC2)Cc2ccccc21)C(=O)N/N=C/c1ccc(O)c(O)c1 | x | 0.89µM*
CC1(C)[C@@H]2CC[C@@](C)(C2)[C@H]1OC(=O)c1ccccc1C(=O)O | -4%[11.4 µM] | 3%[11.4 µM]
CSc1nncc(/C(C)=N\Nc2cccc(C)c2)n1 | 3.2µM* | -13%
CCOC(=O)Cc1csc(NC(=O)NC2(C(F)(F)F)Oc3cc(Cl)c(Cl)cc3O2)n1 | 10µM* | u
COc1cc(-c2ccc(N=Nc3ccc4c(S(=O)(=O)O)cc(S(=O)(=O)O)c(N)c4c3O)c(OC)c2)ccc1N=Nc1ccc2c(S(=O)(=O)O)cc(S(=O)(=O)O)c(N)c2c1O | 25µM* | -6%
N#Cc1cccc(NC(=O)CSc2ccccc2)c1 | -2% | -12%
CCOC(=O)c1sc(N)c(C(=O)Nc2ccc(C)cc2C)c1C | x | -20%
O=S(=O)(O)c1ccc(N=Nc2ccccc2)cc1 | 3%[11.4 µM] | 2%[11.4 µM]
COc1ccc(N(CC(=O)O)N=O)cc1 | 0%[11.4 µM] | -10%[11.4 µM]
Cc1c(C(=O)N(C)C2CCCCC2)sc2nc3ccc(N)cc3n12 | 7%[0.0915 µM] | 1%[0.00818 µM]
CCOC(=S)SCC(=O)O | -1%[11.4 µM] | 4%[11.4 µM]
CCCCCCc1cc2cc(-c3nnc(-c4ccccc4OC)o3)c(=O)oc2cc1O | u | -6%
Cc1ccc(-c2ccc(/C=C3\C(=O)ON=C3c3ccccc3)o2)c([N+](=O)[O-])c1 | 4µM* | -8%
Cc1ccc(S(=O)(=O)O[C@H]2C[C@@H](C(C)(C)C)CC[C@@H]2c2ccccc2)cc1 | -9%[11.4 µM] | 3%[11.4 µM]
COc1ccc(N2CSC3=C(C#N)C(c4cccc(OC)c4OC)CC(=O)N3C2)cc1 (stereo not given) | 13µM* | -26%
Cc1cc(C(=O)Nc2ccccc2C(F)(F)F)no1 | -3% | -11%
CC(C)(C)c1nn(-c2ccccc2)c2[nH]c(=O)c(CNc3ccc4c(c3)OCCO4)cc12 | -6% | -11%
CC1=C(C(=O)c2ccccc2)C(c2cn(-c3ccccc3)nc2-c2ccc(Cl)cc2)NC(=S)N1 (stereo not given) | 7.9µM* | 16µM*
C[C@H]1[C@H](C)CC[C@]2(C(=O)O)CC[C@]3(C)C(=CC[C@@H]4[C@]5(C)C[C@H](O)[C@@H](O)[C@@](C)(CO)[C@@H]5[C@H](O)C[C@@]43C)[C@H]12 | 4%[11.4 µM] | 3%[11.4 µM]
CCCCc1ccc(/C=C2\C(=O)c3ccccc3C(O)=C2C(=O)OCC)cc1 | 10µM* | -9%
SMILES | 15-hLO-2 inh | 12-hLO inh
Cc1cc(-c2csc(NC(=O)c3cc4ccccc4o3)n2)c(C)n1C | x | 3%
COc1ccc(OC)c(S(=O)(=O)Nc2ccc(Oc3ccccc3)cc2)c1 | -7% | u
Cc1ccc(O)c(C=Nc2cc(C)ccc2O)c1 | x | -12%
S=C(S)NCCN1CCNCC1 | 15%[11.4 µM] | -4%[11.4 µM]
C=Cc1c(C)c2cc3[nH]c(cc4nc(cc5nc(cc1[nH]2)C(C)=C5CCC(=O)O)C(CCC(=O)O)=C4C)c(C)c3C=C | 20µM* | -27%
CCOc1ccccc1OCC(=O)Nc1ccc(Cl)cc1Cl | 8% | 0%
Cc1cc(-c2ccc(N=Nc3ccc4c(S(=O)(=O)O)cc(S(=O)(=O)O)c(N)c4c3O)c(C)c2)ccc1N=Nc1ccc2c(S(=O)(=O)O)cc(S(=O)(=O)O)c(N)c2c1O | 20µM* | 0%
C=C1C2c3ccccc3C(CC2(C)O[Si](C)(C)C)N1C(=O)OC (stereo not given) | x | -3%[11.4 µM]
CNC(=O)[C@@H]1O[C@@H](n2cnc3c(NCc4ccc(N)cc4)ncnc32)[C@@H](O)[C@H]1O | -4% | -2%
COC(=O)C1=C(C(=O)OC)[C@@H]2N(Cc3ccccc3)c3ccccc3[C@@]23C[C@@H](C(=O)OC)N(S(=O)(=O)c2ccc(Br)cc2)C3=N1 | x | 5%[11.4 µM]
CC1=C(/C=C\C(=O)O)C(C)(C)CCC1 | -3%[11.4 µM] | 1%[11.4 µM]
O=C(O)/C=C\c1cnc[nH]1 | 6% | -2%
COC(=O)c1ccc2c(c1)C(C)(C)C(/C=C/c1ccccc1O)=[N+]2C | 16µM* | 14µM*
Cc1ccc(NC(=O)CN2C(=O)S/C(=C/c3ccc(-c4cc(C(=O)O)ccc4C)o3)C2=O)cc1C | 20µM* | -25%
NC(Cc1ccccc1)=NCC(=O)O | -9%[11.4 µM] | 2%[11.4 µM]
O=C(Cn1sc2ccccc2c1=O)NC12CC3CC(CC(C3)C1)C2 | 0.79µM* | 7.9µM*
NCCCc1ccc2oc3ccccc3c2c1 | 10%[11.4 µM] | 4%[11.4 µM]
Oc1ccccc1C(Sc1nc2ccccc2s1)Sc1nc2ccccc2s1 | u | -9%[11.4 µM]
O=C(CSc1nnnn1-c1ccccc1)CC(=O)Nc1ccc(Cl)cc1 | -13% | 10µM*
COc1ccccc1/C=C/C=N/n1c(-c2ccc(C)cc2)n[nH]c1=S | x | 2%
C/C(=N/NS(=O)(=O)c1ccc(C)cc1)P(=O)(O)O | -7%[11.4 µM] | 2%[11.4 µM]
COc1c(O)ccc2c1CN1CCc3cc4c(cc3[C@@H]1C2)OCO4 | -15%[11.4 µM] | -10%[11.4 µM]
CCOc1ccccc1NC(=S)Nc1ccccc1F | 1%[11.4 µM] | -12%
Cc1cc(C)cc(NC(=S)NCCSc2ccc(Cl)cc2)c1 | x | -28%
COc1ccc(/C=C/C(=O)NC(=S)NCCc2ccc(OC)c(OC)c2)cc1 | -29% | 2%
SMILES | 15-hLO-2 inh | 12-hLO inh
Cc1ccc(C)c([C@@H]2NC(=O)c3ccccc3N2)c1 | -6%[11.4 µM] | -6%[11.4 µM]
NCCSS(=O)(=O)CCN | -6%[11.4 µM] | 13%[11.4 µM]
CCn1c(C)cc(/C=C2\SC(=O)N(CC(=O)Nc3ccc(C)c(C)c3)C2=O)c1C | u | 9%
O=[N+]([O-])c1ccc2c(c1)Cc1cc(N=Cc3ccc4c(c3)OCO4)ccc1-2 | -14%[11.4 µM] | 6%[11.4 µM]
Cc1ccccc1C(=O)NC(=S)Nc1sc2c(c1C#N)CCC(C)C2 (stereo not given) | 25µM* | u
COc1ccc(S(=O)(=O)/N=C2/C=CC(=O)C(C)=C2C)cc1 | 13µM* | -22%
COc1ccc(S(=O)(=O)N(C(C)=O)c2ccc3oc(=O)sc3c2)cc1 | -23% | 8.9µM*
Cn1c(N)c(C(=O)COC(=O)C2(c3ccc(Cl)cc3)CCCC2)c(=O)n(C)c1=O | 13% | -4%
Nc1ccc(O)c2c(=O)cc(-c3ccccc3Cl)oc12 | -12%[0.0915 µM] | -5%[0.00818 µM]
Cc1ccc(CNc2ccc(N3CCOCC3)cc2)s1 | 16µM* | u
C=C/C1=C/Cc2ccccc2[C@H](C[N+](=O)[O-])C(C(C)=O)(C(=O)OC)C1 (stereo not given in full) | x | 1%
Cc1ccc(N=Nc2c(O)c(S(=O)(=O)O)cc3cc(S(=O)(=O)O)ccc23)c(C)c1 | -13%[11.4 µM] | -7%[11.4 µM]
CC(=O)OCC(=O)[C@]12OC(C)(C)O[C@@H]1C[C@H]1[C@H]3CC=C4C[C@@H](O)CC[C@]4(C)[C@H]3CC[C@]12C | -3%[11.4 µM] | -1%[11.4 µM]
Oc1cc(O)cc(/C=C\c2ccc(O)c(O)c2)c1 | 3.2µM* | u
